Assay results as given in the supplement of paper PMC6555819.

How the values were obtained:
Assay in all cases: PBM binding z-score (relative to random genomic background probes); higher = stronger binding; sequences stand for … in GC…GCGATTGACAGCGTAGAATGAAGG
[1] = tested on: RARb homodimer (NR concentration 270 nM)
Outline: (§1)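 Antibodies against each partner of ligand-free nuclear receptor dimers (one per run) detected binding on custom Agilent 4×180K protein-binding microarrays after 1 h incubation. The double-stranded probes had 34-nt variable regions carrying direct-repeat seeds, single-nucleotide variants, half-site ablations and random human genomic background sequences. Binding z-scores, from regression-normalized fluorescence, use the random background probes as reference.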

[2] = tested on: RARg:RXRa (NR concentration 270 nM, RXRa partner concentration 90 nM)
Outline: as §1

[3] = tested on: RARg homodimer (NR concentration 270 nM)
Outline: as §1

[4] = tested on: RXRa DBDmut IVT, anti-RXR (DBD mutation: RXRa K156A/R161A, NR concentration 90 nM)
Outline: as §1

[5] = tested on: RXRa homodimer (NR concentration 180 nM)
Outline: as §1

[6] = tested on: THRa:RXRa (NR concentration 90 nM, RXRa partner concentration 90 nM)
Outline: as §1

[7] = tested on: THRa homodimer (NR concentration 90 nM)
Outline: as §1

[8] = tested on: VDR homodimer (NR concentration 270 nM)
Outline: as §1

CCTTACGGGACAAGGTTATAGCACGGGTGGTACG
PBM binding z-score [1]: 1.07 | PBM binding z-score [2]: 1.07 | PBM binding z-score [3]: 0.894 | PBM binding z-score [4]: -0.464 | PBM binding z-score [5]: 1.35 | PBM binding z-score [6]: 1.08 | PBM binding z-score [7]: 0.341 | PBM binding z-score [8]: 0.555

TCATATAGGTAAAGGTGAACGTCGAACGATATGA
PBM binding z-score [1]: 1.73 | PBM binding z-score [2]: 1.71 | PBM binding z-score [3]: 1.52 | PBM binding z-score [4]: 0.894 | PBM binding z-score [5]: 2.17 | PBM binding z-score [6]: 1.5 | PBM binding z-score [7]: -0.0395 | PBM binding z-score [8]: -0.239

CAAACTAGGTCACAGAGGTCAATGTCCGTGCGTA
PBM binding z-score [1]: 5.68 | PBM binding z-score [2]: 6.89 | PBM binding z-score [3]: 7.2 | PBM binding z-score [4]: 3.06 | PBM binding z-score [5]: 6.85 | PBM binding z-score [6]: 4.66 | PBM binding z-score [7]: 2.96 | PBM binding z-score [8]: 6.33

GATACAGGGTCAGCTAGAGGCCACAGTATGGAAA
PBM binding z-score [1]: 3.61 | PBM binding z-score [2]: 7.06 | PBM binding z-score [3]: 5.21 | PBM binding z-score [4]: 0.909 | PBM binding z-score [5]: 4.27 | PBM binding z-score [6]: 3.39 | PBM binding z-score [7]: 0.56 | PBM binding z-score [8]: 0.844

TCTTGTAGATCAACAGGCGGTTAAGAAAGATCGA
PBM binding z-score [1]: -0.586 | PBM binding z-score [2]: 0.0814 | PBM binding z-score [3]: -0.187 | PBM binding z-score [4]: 0.904 | PBM binding z-score [5]: 0.0872 | PBM binding z-score [6]: -0.136 | PBM binding z-score [7]: -0.273 | PBM binding z-score [8]: -0.602

TCTATCAGGCCAGAGGGTCACTCAAGAGGTACGG
PBM binding z-score [1]: 2.89 | PBM binding z-score [2]: 2.92 | PBM binding z-score [3]: 2.44 | PBM binding z-score [4]: 0.811 | PBM binding z-score [5]: 2.56 | PBM binding z-score [6]: 2.29 | PBM binding z-score [7]: 0.348 | PBM binding z-score [8]: 1.16

CCTCGGAGGACAACAGGTGGTCAGAGCTGCCAGA
PBM binding z-score [1]: 0.83 | PBM binding z-score [2]: 0.693 | PBM binding z-score [3]: 1.32 | PBM binding z-score [4]: -0.142 | PBM binding z-score [5]: -0.432 | PBM binding z-score [6]: 0.397 | PBM binding z-score [7]: -0.269 | PBM binding z-score [8]: -0.187

TCTGGTAGATCAAAGGTTAAGAAAGCCGAAGCCT
PBM binding z-score [1]: 1.4 | PBM binding z-score [2]: 1.89 | PBM binding z-score [3]: 0.73 | PBM binding z-score [4]: 0.747 | PBM binding z-score [5]: 3.05 | PBM binding z-score [6]: 1.33 | PBM binding z-score [7]: -0.327 | PBM binding z-score [8]: 0.151

CCCAGCAGGCCAGGGTCACTCAAGCATTTCGCTT
PBM binding z-score [1]: 2.82 | PBM binding z-score [2]: 3.02 | PBM binding z-score [3]: 2.79 | PBM binding z-score [4]: 0.022 | PBM binding z-score [5]: 3.26 | PBM binding z-score [6]: 2.81 | PBM binding z-score [7]: 1.3 | PBM binding z-score [8]: 1.55

AGAAAGAGGGCAATGAGTTGATAGCACGGGTGGC
PBM binding z-score [1]: 1.65 | PBM binding z-score [2]: 1.64 | PBM binding z-score [3]: 2.08 | PBM binding z-score [4]: 1.7 | PBM binding z-score [5]: 1.07 | PBM binding z-score [6]: 0.681 | PBM binding z-score [7]: -0.101 | PBM binding z-score [8]: 3.05

GCTTACGGGTCAAAGGTTAGAGCATGAATAGAAT
PBM binding z-score [1]: 3.1 | PBM binding z-score [2]: 6.33 | PBM binding z-score [3]: 4.54 | PBM binding z-score [4]: 2.02 | PBM binding z-score [5]: 8.91 | PBM binding z-score [6]: 3.6 | PBM binding z-score [7]: -0.338 | PBM binding z-score [8]: 0.946

CGTTAAAGTTCAACTAAGGTAACGTAAAGCACGC
PBM binding z-score [1]: 4.09 | PBM binding z-score [2]: 5.55 | PBM binding z-score [3]: 6.33 | PBM binding z-score [4]: 4.8 | PBM binding z-score [5]: 4.25 | PBM binding z-score [6]: 5.26 | PBM binding z-score [7]: 1.68 | PBM binding z-score [8]: 3.94

CAAACTAGGTCAAGAGGCCAAAGTCCGCTTCCCG
PBM binding z-score [1]: 3.79 | PBM binding z-score [2]: 4.65 | PBM binding z-score [3]: 4.83 | PBM binding z-score [4]: 1.85 | PBM binding z-score [5]: 2.98 | PBM binding z-score [6]: 2.75 | PBM binding z-score [7]: 0.986 | PBM binding z-score [8]: 1.03

CCGACTGGGGCAAGGTTAACATAACGCACAGCCA
PBM binding z-score [1]: 1.47 | PBM binding z-score [2]: 1.3 | PBM binding z-score [3]: 1.3 | PBM binding z-score [4]: -0.45 | PBM binding z-score [5]: 1.38 | PBM binding z-score [6]: 1.37 | PBM binding z-score [7]: -0.033 | PBM binding z-score [8]: 0.172
